Measurements as given in PubChem BioAssay (Tox21).
Values without a mark were called inactive. The source made the active and inactive calls. The call rests on the fitted dose curve; in most records, active means well fitted curve in the direction sought with a large enough effect in the repeat runs; inconclusive means weak or mixed curves; inactive means flat fitted curve, though single readings scatter.

Test: qHTS assay to test for compound auto fluorescence at 535 nm (green) in HepG2 cells (AID 720675)
Details: green autofluorescence 485/535 nm, 1 h; series mostly up to 46 µM; fluorescence, % of fluorescein control: at the top concentration
On the % scale 0 is the no-effect control and ±100 the full control effect.

Compound	fluorescence, % of fluorescein control	outcome
CCN1CCC[C@H]1CNC(=O)c1c(O)c(Cl)cc(Cl)c1OC	0.0268%	–
OC(CCN1CCCCC1)(c1ccccc1)C1CC2C=CC1C2 (stereo not given)	–	inactive
C1CN(CCOCCN2CCOCC2)CCO1	0.0533% [at 91.3 µM]	–
COc1nc(N)nc2c1ncn2[C@@H]1O[C@H](CO)[C@@H](O)[C@@H]1O	0.09%	–
C=C[Si](OC(=C)C)(OC(=C)C)OC(=C)C	0.0956% [at 91.3 µM]	–
CCOC(C)(C)C	-0.111% [at 95.7 µM]	–
C=CCS(=O)(=O)O	0.0144% [at 91.3 µM]	–
CC(C)CNCC(C)C	0.067% [at 91.3 µM]	–
Oc1ccc(C2CNCCc3c2cc(O)c(O)c3Cl)cc1 (stereo not given)	0.0297%	–
O=C(O)COc1nn(Cc2ccccc2)c2ccccc12	-0.0119%	–
CC(C)NCC(O)c1ccc(NS(C)(=O)=O)cc1 (stereo not given)	–	inactive
CO[Si](CCCOCC1CO1)(OC)OC (stereo not given)	–	inactive
CCSC(=O)N(CC(C)C)CC(C)C	0.0912% [at 91.3 µM]	–
NC(=O)c1ccc([N+](=O)[O-])cc1	-0.0527% [at 91.3 µM]	–
CCCN1CCCC[C@H]1C(=O)Nc1c(C)cccc1C	-0.0049%	–

Test: qHTS assay to test for compound auto fluorescence at 460 nm (blue) in HEK293 cells (AID 720678)
Details: blue autofluorescence 405/460 nm; series mostly up to 46 µM; fluorescence, % of triamterene: at the top concentration
How it was run: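 HEK293 cells (2,000 per well, medium with 10% dialyzed FBS) attached for 4-5 hr at 37C, then received compound and stood overnight at 37C, 5% CO2. Blue fluorescence was read at Ex/Em 405/460 nm and expressed relative to triamterene.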

Compound	fluorescence, % of triamterene	outcome
C[N+](C)(C)CCCCCC[N+](C)(C)C	-0.175%	–
NS(=O)(=O)c1cc2c(cc1Cl)NC(C1CC3C=CC1C3)NS2(=O)=O (stereo not given)	0.0272%	–
OCCOc1ccc(OCCO)cc1	-0.0526% [at 95.7 µM]	–
COC(C)(C)CCCC(C)CC=O (stereo not given)	0.0047% [at 91.3 µM]	–
CCOC(=O)CCC(C)=O	-0.0394% [at 91.3 µM]	–
NC(=O)COCCN1CCN(C(c2ccccc2)c2ccc(Cl)cc2)CC1 (stereo not given)	0.067%	–
C=CCCCCCCCCC=O	-0.121% [at 91.3 µM]	–
NS(=O)(=O)c1ccc(C(=O)O)cc1	0.225%	–
CC[N+](C)(C)c1cccc(O)c1	-0.141% [at 18.6 µM]	–
O=C(O)CCCc1ccccc1	0.0471%	–
CC(=O)c1ccccc1O	0.102% [at 91.3 µM]	–
Cc1cccn2c(=O)c(-c3nnn[nH]3)cnc12	2.06%	–
c1ccc([C@H]2CN3CCSC3=N2)cc1	0.153%	–
CC(C[N+](C)(C)C)OC(N)=O (stereo not given)	0.117%	–
CCCCCCCCS(=O)(=O)Cl	-0.277% [at 91.3 µM]	–
O=[N+]([O-])c1ccc(F)cc1F	0.0074% [at 91.3 µM]	–
CC(=O)OCC(=O)[C@@]1(O)CCC2C3CCC4=CC(=O)CC[C@]4(C)C3[C@@H](O)C[C@@]21C (stereo not given in full)	0.125%	–
COC(=O)c1c(Cl)c(Cl)c(C(=O)OC)c(Cl)c1Cl	–	inactive
O=C1CCCC(=O)C1	1.49% [at 91.3 µM]	–
CCOC(=O)c1ccc(C)cc1	0.0025% [at 91.3 µM]	–

Compound	fluorescence, % of triamterene	outcome
O=C(CCCN1CCN(c2ccccn2)CC1)c1ccc(F)cc1	-0.249%	–
CC1(C)C(O)C(C)(C)C1O (stereo not given)	-0.166% [at 91.3 µM]	–
CC/C=C\CC/C=C/C(OCC)OCC	0.181% [at 91.3 µM]	–
COc1c(N2C[C@@H]3CCCN[C@@H]3C2)c(F)cc2c(=O)c(C(=O)O)cn(C3CC3)c12	–	inactive
COC(=O)[C@@H](N)Cc1ccc(O)c(O)c1	1.4%	–
CCN1CCC[C@H]1CNC(=O)c1c(O)c(Cl)cc(Cl)c1OC	-0.0576%	–
OC(CCN1CCCCC1)(c1ccccc1)C1CC2C=CC1C2 (stereo not given)	–	inactive
C1CN(CCOCCN2CCOCC2)CCO1	-0.0087% [at 91.3 µM]	–
COc1nc(N)nc2c1ncn2[C@@H]1O[C@H](CO)[C@@H](O)[C@@H]1O	0.0299%	–
C=C[Si](OC(=C)C)(OC(=C)C)OC(=C)C	-0.0147% [at 91.3 µM]	–
CCOC(C)(C)C	-0.246% [at 95.7 µM]	–
C=CCS(=O)(=O)O	-0.0387% [at 91.3 µM]	–
CC(C)CNCC(C)C	0.068% [at 91.3 µM]	–
Oc1ccc(C2CNCCc3c2cc(O)c(O)c3Cl)cc1 (stereo not given)	-0.213%	–
O=C(O)COc1nn(Cc2ccccc2)c2ccccc12	0.148%	–
CC(C)NCC(O)c1ccc(NS(C)(=O)=O)cc1 (stereo not given)	–	inactive
CO[Si](CCCOCC1CO1)(OC)OC (stereo not given)	–	inactive
CCSC(=O)N(CC(C)C)CC(C)C	-0.0735% [at 91.3 µM]	–
NC(=O)c1ccc([N+](=O)[O-])cc1	0.0506% [at 91.3 µM]	–
CCCN1CCCC[C@H]1C(=O)Nc1c(C)cccc1C	-0.101%	–

Test: qHTS assay to test for compound auto fluorescence at 590 nm (red) in HEK293 cells (AID 720679)
Details: red autofluorescence 540/590 nm; series mostly up to 46 µM; fluorescence, % of fluorescent control: at the top concentration
How it was run: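 HEK293 cells (2,000/well, medium with 10% dialyzed FBS) attached for 4-5 hr at 37C, received 23 nL compound and were incubated overnight at 37C, 5% CO2. Red fluorescence was then read at 540/590nm Ex/Em, referenced to Rose Bengal sodium.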

Compound	fluorescence, % of fluorescent control	outcome
C[N+](C)(C)CCCCCC[N+](C)(C)C	0.147%	–
NS(=O)(=O)c1cc2c(cc1Cl)NC(C1CC3C=CC1C3)NS2(=O)=O (stereo not given)	0.102%	–
COC(C)(C)CCCC(C)CC=O (stereo not given)	0.0207% [at 91.3 µM]	–
CCOC(=O)CCC(C)=O	-0.248% [at 91.3 µM]	–
NC(=O)COCCN1CCN(C(c2ccccc2)c2ccc(Cl)cc2)CC1 (stereo not given)	-0.295%	–
C=CCCCCCCCCC=O	-0.282% [at 91.3 µM]	–
NS(=O)(=O)c1ccc(C(=O)O)cc1	-0.0306%	–
CC[N+](C)(C)c1cccc(O)c1	-1.07% [at 18.6 µM]	–
CC(=O)c1ccccc1O	-0.0483% [at 91.3 µM]	–
Cc1cccn2c(=O)c(-c3nnn[nH]3)cnc12	0.156%	–
c1ccc([C@H]2CN3CCSC3=N2)cc1	0.0293%	–
CCCCCCCCS(=O)(=O)Cl	-0.077% [at 91.3 µM]	–
CC(=O)OCC(=O)[C@@]1(O)CCC2C3CCC4=CC(=O)CC[C@]4(C)C3[C@@H](O)C[C@@]21C (stereo not given in full)	-0.0443%	–
COC(=O)c1c(Cl)c(Cl)c(C(=O)OC)c(Cl)c1Cl	–	inactive
CC1(C)C(O)C(C)(C)C1O (stereo not given)	-0.517% [at 91.3 µM]	–
CC/C=C\CC/C=C/C(OCC)OCC	0.0786% [at 91.3 µM]	–
COc1c(N2C[C@@H]3CCCN[C@@H]3C2)c(F)cc2c(=O)c(C(=O)O)cn(C3CC3)c12	–	inactive
COC(=O)[C@@H](N)Cc1ccc(O)c(O)c1	0.009%	–
CCN1CCC[C@H]1CNC(=O)c1c(O)c(Cl)cc(Cl)c1OC	0.0265%	–
OC(CCN1CCCCC1)(c1ccccc1)C1CC2C=CC1C2 (stereo not given)	–	inactive
C1CN(CCOCCN2CCOCC2)CCO1	-0.152% [at 91.3 µM]	–
COc1nc(N)nc2c1ncn2[C@@H]1O[C@H](CO)[C@@H](O)[C@@H]1O	-0.108%	–
C=C[Si](OC(=C)C)(OC(=C)C)OC(=C)C	0.115% [at 91.3 µM]	–
CCOC(C)(C)C	0.053% [at 95.7 µM]	–
C=CCS(=O)(=O)O	-0.601% [at 91.3 µM]	–
CC(C)CNCC(C)C	-0.0924% [at 91.3 µM]	–
Oc1ccc(C2CNCCc3c2cc(O)c(O)c3Cl)cc1 (stereo not given)	0.119%	–
CO[Si](CCCOCC1CO1)(OC)OC (stereo not given)	–	inactive
NC(=O)c1ccc([N+](=O)[O-])cc1	0.266% [at 91.3 µM]	–
CCCN1CCCC[C@H]1C(=O)Nc1c(C)cccc1C	0.461%	–
